# Source: PubChem BioAssay (several laboratories)
# Rows were chosen to be rich in hits. Some 3.1% of all compounds tested hit in one or more screens of this group.
# BoNT F protease: inhibitors of Botulinum neurotoxin F light chain protease; Multiplex microsphere protease cleavage assay, flow cytometry; inhibition, % at 10 µM; 360,000 compounds, 0.22% hits; AID 588497; in the data active = inhibition above about 35%, passing the limit was not always enough; inconclusive = no clear call, values can overlap the other calls
# PriA SSB inh: inhibitors of Klebsiella pneumoniae PriA binding to SSB C-terminal tail. 430,000 compounds, 0.6% hits. inhibition, % at 33 µM. AlphaScreen SSBct-PriA binding, biotinylated peptide; in the data active = inhibition mostly above about 37%, no sharp cut-off; inactive = mostly below about 20%
# BoNT A protease: blocks Botulinum neurotoxin A light chain protease; multiplex microsphere protease substrate cleavage, flow cytometry; 360,000 compounds, 0.17% hits; AID 588499; inhibition, % at 10 µM
# Bead autofluor: flagged as autofluorescent in microsphere protease counterscreen; compound autofluorescence counterscreen, microsphere flow cytometry; hits give high values; fluorescence intensity (no concentration beside the values); 360,000 compounds, 3.1% hits; in the data active = fluorescence intensity above about 16000; inconclusive = no clear call, values can overlap the other calls
# Anthrax LF prot: anthrax lethal factor protease inhibition; inhibition, % at 10 µM; multiplex microsphere protease cleavage assay, LF; 360,000 compounds, 0.12% hits; AID 588501
# A number is an active result; 0 = inactive; ? = inconclusive; - = not tested or not shown. Rule as the data show it, unless noted: active = inhibition above about 30%; inconclusive = no clear call, values can overlap the other calls; inactive = below that.
SMILES,BoNT F protease,PriA SSB inh,BoNT A protease,Bead autofluor,Anthrax LF prot
CCOc1ccc(OCC)c(-c2c(=O)n(OCc3ccccc3Br)c3ccccc3[n+]2[O-])c1,0,0,0,22784,0
CC(C)NC(=O)COC(=O)c1ccc(NS(=O)(=O)c2ccc3c(c2)OCCO3)cc1,0,0,0,0,0
CC(C)CS(=O)(=O)C1CN(S(=O)(=O)Cc2cccc(F)c2)C1,-,0,-,-,-
CC1(C)OC(=O)C(=NNc2ccccc2[N+](=O)[O-])C(=O)O1,0,0,0,0,0
CN1CCc2c1nc1ccccc1c2N,-,0,-,-,-
CC(C)(C)c1ccc(Oc2ccc(NC(=O)c3ccccc3C(=O)O)cn2)cc1,47.5,0,0,0,?
Cc1ccc(-c2csc3nc(SCC(=O)Nc4c(C)cccc4C)n(-c4ccccc4)c(=O)c23)o1,-,0,-,-,-
CCc1cc(=O)oc2cc3oc(C)c(C)c3cc12,0,0,?,19139,0
CCc1cc(=O)oc2cc(OCC(=O)OC)c(Cl)cc12,0,0,?,22235,0
Nc1nc(-c2cccnc2)nn1C(=O)Cc1ccccc1,0,0,0,22678,0
Cc1cc(=O)[nH]c2c1c(C)nn2C1CCCCC1,0,0,0,0,0
CCOc1cccc2cc(C(=O)Nc3cc(C)on3)c(=O)oc12,0,0,?,24162,0
CCOC(=O)SC1=N/C(=C\c2ccc(N(C)C)cc2)C(=O)S1,0,0,0,19076,0
Cc1cc(-c2nnc(NC(=O)c3ccn(C)n3)o2)nn1C,-,0,-,-,-
O=C(Nc1nc2ccc(S(=O)(=O)N3CCCCC3)cc2s1)c1cccnc1,0,0,0,21943,0
CCOC(=O)c1cn(CC(=O)Nc2ccc(F)c(Cl)c2)c2nc(C)ccc2c1=O,-,0,-,-,-
COc1ccc(-c2nn(-c3ccccc3)cc2/C=C2/SC(=S)N(Cc3ccco3)C2=O)c(C)c1,37.4,0,29.5,0,35.8
c1ccc(-n2ncc3c(NCc4ccccn4)ncnc32)cc1,0,0,0,24065,0
COc1ccc(C(=O)/C=C2\Sc3ccccc3N2C)cc1,0,0,0,0,0
COc1ccc(C(=O)Nc2cccc(C(C)=O)c2)cc1OC,0,0,0,0,0
CC(=O)c1c(C)[nH]c(C(=O)COc2cc(C)cc(C)c2)c1C,0,0,0,21911,0
CCOC(=O)c1[nH]c(C)c(C(=O)OCCN2C(=O)c3ccccc3C2=O)c1C,0,0,0,20341,0
COc1ccc(N2CCN(CCCNC(=O)c3cc4sccc4n3C)CC2)cc1,0,0,0,0,0
CSc1nncn1N=Cc1ccccc1F,-,0,-,-,-
CC(C)(C)OC(=O)N1CCC(c2cc(C(N)=O)n[nH]2)CC1,-,39,-,-,-
SMILES,BoNT F protease,PriA SSB inh,BoNT A protease,Bead autofluor,Anthrax LF prot
O=C(Cn1ccc2ccccc21)NCc1cnn2ccccc12,-,0,-,-,-
CN(C)CCCN(C(=O)c1ccc(S(=O)(=O)N2CCCc3ccccc32)cc1)c1nc2c(F)cc(F)cc2s1,-,0,-,-,-
CCc1nnc(NC(=O)C2CCCN(c3nc(C)cc(C)n3)C2)s1 (stereo not given),0,0,0,18689,0
Cc1ccc2nc(CSc3nnc(-c4ccco4)n3-c3ccccc3)cc(=O)n2c1,0,0,0,22931,0
CCOC(=O)N=S(N)(=O)c1ccccc1 (stereo not given),0,0,0,20787,0
COc1ccc(-n2cnnc2SCC(=O)N(C)C2CCS(=O)(=O)C2)cc1 (stereo not given),0,0,0,23013,0
COc1ccc(-c2cc(C(=O)N3CCCc4ccccc43)no2)cc1OC,0,0,0,22113,0
COc1ccc2c(c1OC)C(=O)N(c1cnn(Cc3ccc(Cl)cc3)c1)C2=O,-,0,-,-,-
COc1ccccc1/C=C/C(=O)OC(C)CN1CCOCC1 (stereo not given),0,0,0,21922,0
Fc1ccc(CSc2nncn2NCc2ccccc2)cc1,0,0,0,21851,0
COc1ccccc1-c1nnc(NC(=O)C2CCCCC2)o1,-,0,-,-,-
O=C(OCc1ccc(F)cc1)c1ccc2c(c1)-c1ccccc1C2=O,0,0,0,0,0
CCn1c(SCC(=O)Nc2ccc3c(c2)OCCO3)nnc1-c1ccccn1,0,0,0,0,0
CC1Cc2cc(/C(O)=C3/C(=O)C(=O)N(CCCn4ccnc4)C3c3cccnc3)ccc2O1 (stereo not given),0,-,0,17226,0
CCOC(=O)c1c(-c2ccc(F)cc2)csc1NC(=O)CSc1nc2sc3c(c2c(=O)n1-c1ccccc1)CCC3,-,0,-,-,-
COc1ccccc1N1CCN(C(=O)CSc2nc3ncnc(N)c3[nH]2)CC1,0,0,0,0,0
Cc1ccccc1CN(C)C(=O)[C@H](Cc1ccccc1)NC(=O)c1ccco1,0,0,0,0,0
CNC(=O)COC(=O)c1ccc(NS(=O)(=O)c2ccc3c(c2)OCCO3)cc1,43,0,0,0,0
CCOc1cc(C=NNc2ccccc2Cl)ccc1OCC(=O)O,-,0,-,-,-
COc1ccc(S(=O)(=O)NCc2ccco2)cc1-c1nnc2c3ccccc3c(C)nn12,0,0,0,20211,0
COc1ccc(OCCNC(=S)Nc2cccc3ccccc23)cc1,0,0,0,22439,0
Cc1cc(C)nc(SCC(=O)Nc2ccc(S(=O)(=O)NCCO)cc2)n1,0,0,0,23188,0
Cn1cnc([N+](=O)[O-])c1Sc1ncccc1N,0,0,0,22024,0
Cc1c(NC(=S)/C=C2\N(C)c3ccccc3C2(C)C)c(=O)n(-c2ccccc2)n1C,0,0,0,19375,0
COc1ccccc1NC(=O)CSc1nnc(-c2ccccn2)n1Cc1ccco1,0,63,0,0,0
SMILES,BoNT F protease,PriA SSB inh,BoNT A protease,Bead autofluor,Anthrax LF prot
O=C(C1CN(S(=O)(=O)C2CC2)C1)N1CCN(C(=O)C2CCCO2)CC1 (stereo not given),-,0,-,-,-
O=C(NCCC1=CCCCC1)C1CCCN(S(=O)(=O)c2ccc(F)cc2)C1 (stereo not given),0,0,0,0,0
O=C(NC(NCc1ccccn1)(C(F)(F)F)C(F)(F)F)c1ccco1,0,0,0,22419,0
CCCCOc1ccc(C(=O)Nc2ccc3c(c2)CCC(=O)N3)cc1,-,0,-,-,-
O=C(c1cc(=O)c2ccccc2o1)N(Cc1ccccc1)C1CCS(=O)(=O)C1 (stereo not given),0,0,0,0,0
CCOC(=O)CSc1nnc2c3ccccc3n(CC)c2n1,?,0,0,0,0
Cc1c2cc(O)c(=O)cc-2oc2cc(O)c(O)cc12,0,0,0,17336,0
O=Cc1ccnc2ccc(Cl)cc12,-,0,-,-,-
Cc1ccc(C(=O)N/C(=C\c2ccc([N+](=O)[O-])cc2)C(=O)NCCc2ccccc2)cc1,0,0,0,25796,0
COc1cccc(C=NNC(=O)c2csc(-n3nc(C)cc3C(F)(F)F)n2)c1,-,0,-,-,-
Cc1occc1C(=O)Nc1ccc2c(c1)OCCO2,0,0,?,20875,0
COc1ccc(/C(C)=N/NC(=O)CNC(=O)Cc2ccccc2)c(OC)c1,38.5,-,0,0,0
COc1nn(C)cc1C(=O)N(Cc1ccco1)C1CCOCC1,-,0,-,-,-
C#CCOC(=O)c1csc2nnsc12,0,0,?,21747,0
Cc1cc2cccnc2c2ncccc12,-,163,-,-,-
O=C(CN1CCC(C(=O)Nc2ccc3c(c2)OCCO3)CC1)Nc1ccc(F)cc1,-,0,-,-,-
